Experimental data as given in PubChem BioAssay AID485346 (Sanford-Burnham Center for Chemical Genomics, 2010).
The campaign covered roughly 330,000 compounds. About 10,000 (3%) were called active.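 Rule for the calls: active = inhibition of at least 50% at 8 µM in the primary screen; inactive = the rest.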 The sample as a whole holds a higher share of actives than the screen did.

These compounds were tested against Protein Mdm4 (Homo sapiens) + E3 ubiquitin-protein ligase Mdm2 (Homo sapiens) (UniProt O15151+Q00987) (assay: disruptors of Mdm2/MdmX RING complex – cell-based, luminescence, split luciferase, SaOS-2, uHTS, primary screen (AID 485346)). Conditions: SaOS-2 split-luciferase Mdm2/MdmX complementation, at 8 µM, stronger effect = higher value.
Sequence of Protein Mdm4 (Homo sapiens) + E3 ubiquitin-protein ligase Mdm2 (Homo sapiens) (O15151 whole entry, looked up): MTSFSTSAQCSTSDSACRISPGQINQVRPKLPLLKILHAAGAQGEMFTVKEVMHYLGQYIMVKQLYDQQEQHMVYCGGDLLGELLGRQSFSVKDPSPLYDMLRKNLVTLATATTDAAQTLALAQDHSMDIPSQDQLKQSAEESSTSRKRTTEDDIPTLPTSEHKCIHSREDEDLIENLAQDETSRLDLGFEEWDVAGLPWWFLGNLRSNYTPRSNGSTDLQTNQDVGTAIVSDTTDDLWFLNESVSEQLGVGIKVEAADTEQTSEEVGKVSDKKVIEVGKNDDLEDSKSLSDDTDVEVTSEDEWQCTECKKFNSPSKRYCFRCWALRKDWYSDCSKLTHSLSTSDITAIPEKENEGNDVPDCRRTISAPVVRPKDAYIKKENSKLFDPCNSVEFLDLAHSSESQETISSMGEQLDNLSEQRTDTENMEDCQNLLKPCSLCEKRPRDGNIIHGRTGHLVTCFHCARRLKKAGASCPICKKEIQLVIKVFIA
Sequence of Protein Mdm4 (Homo sapiens) + E3 ubiquitin-protein ligase Mdm2 (Homo sapiens) (Q00987 whole entry, looked up): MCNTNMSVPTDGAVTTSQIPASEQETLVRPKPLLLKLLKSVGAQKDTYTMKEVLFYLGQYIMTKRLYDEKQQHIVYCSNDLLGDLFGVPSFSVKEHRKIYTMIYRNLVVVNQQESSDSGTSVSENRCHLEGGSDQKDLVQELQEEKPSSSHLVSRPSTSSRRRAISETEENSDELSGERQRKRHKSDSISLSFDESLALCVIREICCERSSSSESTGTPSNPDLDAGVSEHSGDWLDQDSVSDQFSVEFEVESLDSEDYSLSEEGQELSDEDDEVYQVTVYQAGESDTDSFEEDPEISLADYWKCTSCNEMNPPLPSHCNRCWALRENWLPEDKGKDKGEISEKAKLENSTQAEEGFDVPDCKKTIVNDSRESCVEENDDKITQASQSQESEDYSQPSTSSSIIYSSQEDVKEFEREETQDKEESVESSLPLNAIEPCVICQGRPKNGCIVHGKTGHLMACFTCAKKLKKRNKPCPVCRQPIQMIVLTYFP

Row | SMILES | inhibition
1 | COC(=O)[C@]1(C)N[C@H](CN(C)C(=O)c2ccc(C(C)(C)C)cc2)[C@@H]2C(=O)N(C)C(=O)[C@@H]21 | 4.61% (inactive)
2 | CCC(C)C(N=C1NS(=O)(=O)c2ccccc21)C(=O)N1CCC(C)CC1 (centres undefined) | 11.7% (inactive)
3 | CCC(=O)NCc1cc(-c2nn(C)c(=O)c3ccccc23)ccc1OC | 20.9% (inactive)
4 | CCCCOc1ccc(C(=O)N/C(=C/C=C/c2ccccc2)C(=O)N2CCOCC2)cc1 | -5.91% (inactive)
5 | COc1ccc(-c2sc3ccc(OC)cc3c2C#Cc2ccccn2)cc1 | 40.5% (inactive)
6 | COc1ccc(C(=O)/C=C/Nc2ccccn2)cc1 | 56.3% (active)
7 | N#Cc1c(N)nc2c(c1N)CC(C(F)(F)F)O2 (centres undefined) | 9.73% (inactive)
8 | O=C(CSc1nncn1-c1cccnc1)N1CCOCC1 | -14.1% (inactive)
9 | CCN(C(=O)CSc1nnnn1-c1ccc(OC)cc1)C1CCS(=O)(=O)C1 (centres undefined) | -4.86% (inactive)
10 | CC(C)(c1ccccc1)c1ccc(OCCN)cc1 | 29.2% (inactive)
11 | CCCCCCCCCCOC(=O)Cn1c(COc2cccc(OC)c2)[n+](C)c2ccccc21 | 61.7% (active)
12 | Cc1nc2cc(C(F)(F)F)ccc2n1CCNc1nc(-c2cc(Cl)c(N)c(Cl)c2)cs1 | 27.1% (inactive)
13 | C/C(=N\NC(=O)Cc1ccc(Br)cc1)c1cccnc1 | 9.71% (inactive)
14 | C=CCC[C@H](Cc1ccc(F)cc1)C(=O)OC[C@H](C)NC(=O)[C@H](CC=C)CC(=O)N(CCO)Cc1ccccc1 | -2.85% (inactive)
15 | COc1ccc(/C=C/C(=O)N2CCCC2)cc1OC | 5.87% (inactive)
16 | CCn1cc(CCC(=O)NCc2ccc(F)cc2)c2ccccc21 | -7.13% (inactive)
17 | O=C(NCc1ccccc1)C1=C[C@H](C2CC2)C[C@H](OCc2ccc(CO)cc2)O1 | -19% (inactive)
18 | CCc1nc2sc(C(=O)O)c(N)c2c2c1CCCC2 | -3.57% (inactive)
19 | COc1cccc(NC(=O)N2CCC(NC(=O)C(Cc3cccc(C)c3)NC(C)=O)CC2)c1 (centres undefined) | 2.34% (inactive)
20 | COc1ccc(C2CC(c3ccccc3)=NN2C(=O)c2ccc(Cl)c([N+](=O)[O-])c2)cc1 (centres undefined) | 88.8% (active)
21 | Cc1cc(NC(=O)CSc2nc3cc(Cl)ccc3c(=O)n2Cc2ccco2)no1 | 40.1% (inactive)
22 | NC(=O)C1(C(N)=O)OC1c1ccc(Cl)cc1Cl (centres undefined) | 20.9% (inactive)
23 | COC(=O)c1ccc(C)c(NC(=O)Cn2c(C)csc2=O)c1 | 26.8% (inactive)
24 | CC(C)(C)CC(C)(C)NCC(O)COCCOc1ccc(Br)cc1 (centres undefined) | 65.4% (active)

Row | SMILES | inhibition
25 | CCOC(=O)C1=C(C)N=C2c3ccccc3C(=O)C2C1c1ccc(Br)cc1 (centres undefined) | 24% (inactive)
26 | Cc1cccc(NC(=O)CSC(N)=O)c1C | 2.96% (inactive)
27 | C=CCN(CC=C)C(=O)CN1C(=O)c2ccccc2C1=O | 11.2% (inactive)
28 | Cc1ccoc1C(=O)Nc1cccc(Oc2ccccc2)c1 | -66.5% (inactive)
29 | O=C(Oc1c(-c2ccco2)oc2ccccc2c1=O)c1cccnc1 | 56.6% (active)
30 | COc1cccc(-n2c(SCC(=O)NC3CCCCC3)nc3n[nH]c(C)c3c2=N)c1 | 53.3% (active)
31 | CCCCCCCCn1c2c(c(=N)c3c1CCC3)CCCC2 | 87% (active)
32 | COc1cc([N+](=O)[O-])ccc1NC(=O)CN1CCCC1 | -4.27% (inactive)
33 | CC1CN(C(=O)CCC(=O)NCc2cccnc2)c2ccccc2O1 (centres undefined) | -8.45% (inactive)
34 | Cc1ccc(S(=O)(=O)N2CCCCC2)cc1NC(=O)CCNC(=O)c1ccccc1 | -6.37% (inactive)
35 | C[C@@H]1CC[C@]2(O[C@@H](CCO)C[C@H](O)[C@H]2O)O1 | 16.3% (inactive)
36 | c1ccc2c(c1)CSc1sccc1C2=C1CCNCC1 | 78.5% (active)
37 | COC(=O)CCNc1ccc2c(c1)OCCO2 | 60.5% (active)
38 | CC12CCC(C(=O)N(NC(=O)c3ccccc3O)C1=O)C2(C)C (centres undefined) | 61.1% (active)
39 | Cc1ccc(C(=O)NNC(=O)c2ccc3c(c2)OCCO3)cc1 | -59.9% (inactive)
40 | O=C(O)CCCn1c(=O)c2cccn2c2ccc(F)cc21 | 4.87% (inactive)
41 | Cc1c(NC(=O)Nc2ccccc2Cl)sc(=S)n1C | -28% (inactive)
42 | O=C(O)c1cccc(NC(=O)c2cc(-c3cccc(Cl)c3)nc3ccccc23)c1 | 0.449% (inactive)
43 | COc1ccc(-c2cc(C(=O)Nc3ccccc3O)c3ccccc3n2)cc1 | 9.09% (inactive)
44 | Cc1n[nH]c(=O)nc1N/N=C/c1cccs1 | -4.56% (inactive)
45 | COc1ccc(C(=O)OCc2cc(=O)n3ccsc3n2)cc1F | 2.88% (inactive)
46 | CC[C@H]1OC(=O)[C@H](C)[C@@H](O[C@H]2C[C@@](C)(OC)[C@@H](O)[C@H](C)O2)[C@H](C)[C@@H](O[C@@H]2O[C@H](C)C[C@H](N(C)C)[C@H]2O)[C@](C)(O)C[C@@H](C)[C@@H]2N[C@@H](COCCOC)O[C@H]([C@H]2C)[C@]1(C)O | -10.6% (inactive)
47 | CC(=O)N1CCc2c(sc(NC(=O)CCS(=O)(=O)c3ccc(C)cc3)c2C(N)=O)C1 | 25.4% (inactive)
48 | CN(C)c1ccc(/C=C/C(=O)c2ccc(O)cc2)cc1[N+](=O)[O-] | 11.6% (inactive)

Row | SMILES | inhibition
49 | O=C(Nc1cc(Cl)ccc1N1CCOCC1)c1ccc(N2CCCC2=O)cc1 | 12.9% (inactive)
50 | CC(C)C(=O)Nc1ccc2oc(=O)ccc2c1 | 3.99% (inactive)
51 | CCN(CC)C(CNC(=O)CSc1nnnn1-c1cccc(F)c1)c1ccco1 (centres undefined) | -4.51% (inactive)
52 | COc1ccc(CNC(=O)C[C@H]2C[C@H](C(=O)N3CCOCC3)[C@@]3(C)c4[nH]c5cc(CCC(=O)N(C)C)ccc5c4CCN3C2=O)cc1OC | 49.5% (inactive)
53 | COc1ccc(OC)c(S(=O)(=O)NCCC(C)C)c1 | 22.1% (inactive)
54 | COc1cc(OC)c(C(=O)NNC(=O)c2ccccc2-n2cccc2)cc1OC | 12.8% (inactive)
55 | Cc1ccc2nc(N(CCN(C)C)C(=O)C3=COCCO3)sc2c1 | 23.3% (inactive)
56 | COc1ccc(NS(=O)(=O)c2ccc(NC(=S)NC(=O)/C=C/c3ccc(C)cc3)cc2)nn1 | -0.635% (inactive)
57 | COc1ccc(C(=O)N2CC3(C)CC2CC(C)(C)C3)cc1OC (centres undefined) | 16.7% (inactive)
58 | CCCCOC(=O)c1ccc(N2C(=O)CC(N3CCN(C/C=C/c4ccccc4)CC3)C2=O)cc1 (centres undefined) | 25.8% (inactive)
59 | COc1ccc(OC)c(C2C3=C(N=c4s/c(=C\c5cccc(O)c5)c(=O)n42)c2ccccc2CC3)c1 (centres undefined) | 79.2% (active)
60 | O=C(CN1C(=O)CSC1=O)N1CCCC(Nc2ccc(F)cc2)C1 (centres undefined) | 5.11% (inactive)
61 | COc1ccc(CCNC(=O)CSc2nc(C)nc3c2oc2ccccc23)cc1OC | -0.689% (inactive)
62 | CCOC(=O)c1c(NC(=O)c2ccc(S(=O)(=O)N(C)CC3CCCO3)cc2)sc2c1CC(C)(C)NC2(C)C (centres undefined) | 79.5% (active)
63 | COc1ccc(NC(=O)/C(Cl)=C(/Cl)S(=O)Cc2ccc(C)cc2)cn1 (centres undefined) | 91.5% (active)
64 | O=S(=O)(c1cccs1)N1CCN(CCOc2ccccc2)CC1 | 14.3% (inactive)
65 | COc1ccc(CNC(=O)C[C@H]2C[C@H](C(=O)N3CCOCC3)[C@@]3(CCC4CCCC4)c4[nH]c5ccc(Cl)cc5c4CCN3C2=O)cc1OC | 92.6% (active)
66 | CCN(CC(=O)Nc1c(F)cccc1F)C(=O)c1ccc(-c2ccc(C(C)=O)cc2)o1 | -16.4% (inactive)
67 | O=C(Cc1ccc(Cl)c(Cl)c1)Nc1ccc(SC(F)F)cc1 | 72.9% (active)
68 | COc1cc(CC(=O)N/N=C/c2ccccc2)c([N+](=O)[O-])cc1OC | 10.3% (inactive)
69 | CN(C(=O)c1c(Cl)cnn1C)C12CC3CC(CC(C3)C1)C2 | 4.45% (inactive)
70 | O=C(CCNC(=O)c1ccccc1)Nc1nc2ccccc2s1 | -16.2% (inactive)
71 | COc1ccc(-c2ccc(Nc3ccc(S(=O)(=O)N4CCCC4)cc3)nn2)cc1OC | 57.4% (active)
72 | O=C(CCN1C(=O)c2ccccc2C1=O)NNC(=O)c1ccc(Cl)cc1Cl | -2.94% (inactive)

Row | SMILES | inhibition
73 | O=C(CN1C(=O)c2ccccc2S1(=O)=O)N1CCc2ccccc21 | 68% (active)
74 | COc1cccc(NC(=O)c2cc(S(=O)(=O)N3CCc4ccccc43)cn2C)c1 | 32% (inactive)
75 | CNC[C@@H]1Oc2c(NS(C)(=O)=O)cccc2C(=O)N([C@@H](C)CO)C[C@H]1C | -13.4% (inactive)
76 | Fc1ccccc1Cn1cnc(NC(=S)NCCc2ccccc2)n1 | 45.1% (inactive)
77 | CCCN=C1N(C)C[C@@H]2[C@@H]3C(=O)N(Cc4ccccc4)C(=O)[C@@H]3[C@](C)(C(=O)OC)N12 | -2.26% (inactive)
78 | Cc1onc(-c2c(F)cccc2Cl)c1C(=O)N(C)CC(=O)Nc1cccc(F)c1 | -8.71% (inactive)
79 | Cc1c(/C=N\NC(=O)c2cc3ccccc3o2)c2ccccc2n1C | 50.8% (active)
80 | CCN(Cc1cc2cc(C)ccc2[nH]c1=O)S(=O)(=O)c1ccccc1 | 22.4% (inactive)
81 | CC1(C)CCSC(/C=C/c2ccccc2)=N1 | 85.2% (active)
82 | O=C1CC(Cc2ccc(Cl)cc2)C(=O)N1c1cc(Cl)ccn1 (centres undefined) | -4.34% (inactive)
83 | OC(COc1ccc(F)cc1Cl)CN1CCc2ccccc2C1 (centres undefined) | -9.27% (inactive)
84 | COc1ccc(Br)c2c1C(=O)CC2 | 7.81% (inactive)
85 | COc1ccc(-c2n[nH]c(C)c2-c2ccccc2OC)c(O)c1 | 38.6% (inactive)
86 | CC(=O)NCC(=O)NC1CCCc2c1cnn2-c1ccccc1F (centres undefined) | -11.2% (inactive)
87 | C/C(=N\NC(=O)OC(C)(C)C)c1ccc[nH]1 | -29.2% (inactive)
88 | CCOc1ccc(C2c3[nH]c4ccccc4c3CCN2Cc2cn(CC)nc2C)cc1 (centres undefined) | 12.1% (inactive)
89 | COc1cc(NC(=S)NCCSc2ccc(C)cc2)cc(OC)c1 | 27.5% (inactive)
90 | COc1ccc(/C=N/Nc2cc(N3CCOCC3)nc(C)n2)c(OC)c1 | 19.1% (inactive)
91 | C/C=C/C=C/C(=O)O | 19.9% (inactive)
92 | COC(=O)Cc1ccc(OCC(=O)NC2CCCC2)cc1 | 8.06% (inactive)
93 | CN(C(=O)c1cccc(NC(=O)Cc2cccc([N+](=O)[O-])c2)c1)C1CCCCC1 | 18.4% (inactive)
94 | COc1ccc(C(=O)NCc2nnc(SCC(=O)Nc3cccc(OC)c3)o2)cc1 | 20.2% (inactive)
